Results on 21 compounds are retold here after PubChem BioAssay (NCI).

Test [1] in a line: NCI Yeast Anticancer Drug Screen. Data for the rad50 strain (AID 155).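 Also: 0% = growth of vehicle-only cultures of the same strain.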 Particulars: S. cerevisiae rad50 strain growth inhibition; at 50.0 µM; stronger effect = higher value. The method, boiled down: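 Genetically altered yeast (DNA repair pathway); compound treatment; growth inhibition vs vehicle ctrl.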
Test [2] can be described thus: NCI Yeast Anticancer Drug Screen. Data for the mec2-1 strain (AID 157). The following applies: S. cerevisiae mec2-1 strain, at 50.0 µM, stronger effect = higher value. The method in brief: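 Strain: mec2-1 (DNA repair/cell cycle alteration). Compound exposure, then growth measured; inhibition expressed relative to vehicle.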
The nature of test [3]: NCI Yeast Anticancer Drug Screen. Data for the sgs1 mgt1 strain (AID 161).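 Also: 0% = growth of cultures given vehicle only.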 The following applies: S. cerevisiae sgs1 mgt1 strain, at 50.0 µM, stronger effect = higher value. The method in brief:
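Test agents were incubated with a DNA-repair-mutant yeast strain. Growth was then read and compared against vehicle-treated controls.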

Test [4] in a line: NCI Yeast Anticancer Drug Screen. Data for the cln2 rad14 strain (AID 165).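 Also: 0% = growth equal to vehicle treated cultures.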 Particulars: S. cerevisiae cln2 rad14 strain, at 50.0 µM, stronger effect = higher value. The method, boiled down: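 Compounds are applied to the cln2 rad14 yeast strain, and growth is then compared with that of vehicle-treated cultures to give inhibition.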
Test [5] can be described thus: NCI Yeast Anticancer Drug Screen. Data for the bub3 strain (AID 167). The following applies: S. cerevisiae bub3 mutant strain, at 50.0 µM, stronger effect = higher value. The method, boiled down: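 Yeast carrying a defined mutation is treated with each compound, and growth is compared with that of vehicle-exposed cells to give inhibition.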
A short description of test [6]: NCI Yeast Anticancer Drug Screen. Data for the mlh1 rad18 strain (AID 175). The following applies: S. cerevisiae mlh1 rad18 strain growth inhibition; at 50.0 µM; stronger effect = higher value. The method in brief:
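Read-out is yeast growth inhibition, calculated against vehicle-only controls. The compound was applied to a strain engineered with DNA damage repair alterations.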

About 79,000 compounds went through this panel and 15% of them were active in at least one assay; those are over-represented in the sample as a whole. Unmarked numbers belong to inactive results. Active and inactive are the calls of the source. Rule as the data show it: active = growth inhibition above about 70%; inactive = the rest.

`CC(=O)c1cc(Cl)ccc1Cl`: the growth inhibition in test [1] is 23.9%; in test [2] it was -6.2%; in test [3], -0.8%; in test [4], 33%; in test [5], -3.05%; in test [6] it was 26.1%.

For the compound `N#CCCN1C(=O)C2(CCC#N)CCCCC2(O)N=C1c1ccccc1` (stereo unspecified), the growth inhibition is -7.35% in test [1]; 6.15% in test [2]; 16.5% in test [3]; -0.5% in test [4]; 15.2% in test [5]; 7.7% in test [6].

Regarding `c1cc2nc(c1)CSCCCCCCCCSC2`, the growth inhibition in test [1] is -3.25%; in test [2] it was 41%; in test [3], 17.8%; in test [4] it was -10.1%; in test [5], 55%; in test [6], 36%.

Regarding `Brc1nc(-[n+]2ccccc2)[n-]c1Br`, the growth inhibition was -0.75% in test [1]; 3.75% in test [2]; -13.9% in test [3]; -60.5% in test [4]; 1.5% in test [5]; 1.4% in test [6].

For `O=[N+]([O-])c1sc2ccccc2c1Br`, the growth inhibition in test [1] is 98% (active); in test [2], 98.7% (active); in test [3], 98.8% (active); in test [4], 99% (active); in test [5], 99.1% (active); in test [6], 98.7% (active).

For the compound `CCCNC(=O)Nc1ccc2c(c1)Cc1cc([N+](=O)[O-])ccc1-2`, the growth inhibition is -12.2% in test [1]; 2.5% in test [2]; -4.3% in test [3]; -42% in test [4]; 6.75% in test [5]; -14.3% in test [6].

Regarding `CCN(Cc1ccccc1)c1ccccc1C`, the growth inhibition was 12% in test [1]; -6.85% in test [2]; 10.8% in test [3]; 0% in test [4]; 7.65% in test [5]; 1.45% in test [6].

As to `NC(=O)c1nc(N)nc(N)c1[N+](=O)[O-]`, the growth inhibition was -10.8% in test [1]; -15.1% in test [2]; -16.1% in test [3]; -18.8% in test [4]; -21.9% in test [5]; -18.9% in test [6].

Consider `Cc1ccccc1N1CCOS(=O)OC(C)C1` (stereo unspecified), for which the growth inhibition in test [1] was -3.6%; in test [2], 23.7%; in test [3] it was 64.8%; in test [4], 39.9%; in test [5] it was 55.3%; in test [6], 57.5%.

Regarding `COc1cccc(C(F)(F)F)c1`, the growth inhibition in test [1] was -3.1%; in test [2] it was 10.3%; in test [3], -10.3%; in test [4] it was -6.85%; in test [5], 19.4%; in test [6], -13%.

Turning to `S=c1nc[nH]c2c1cnn2-c1ccccc1`, the growth inhibition was 5.6% in test [1]; 19.6% in test [2]; 54.4% in test [3]; -13.2% in test [4]; -7.3% in test [5]; 40.2% in test [6].

Regarding `COc1ccccc1Nc1nc(NNC(=O)Cc2ccccc2)nc(NNC(=O)c2ccncc2)n1`, the growth inhibition was 27.4% in test [1]; 36.2% in test [2]; 25.3% in test [3]; 17.6% in test [4]; 22.7% in test [5]; 25.6% in test [6].

With `O=C1CCC(c2ccccc2)(C2CCN(Cc3ccc(F)cc3)CC2)C(=O)N1` (stereo unspecified), the growth inhibition in test [1] was -8.55%; in test [2] it was 4.85%; in test [3], -5.85%; in test [4], -14.8%; in test [5], 3.45%; in test [6], 4.8%.

Turning to `CN(C)CCNC(=O)c1cc([N+](=O)[O-])cn1C`, the growth inhibition was 10.9% in test [1]; -1.4% in test [2]; 9.15% in test [3]; 7.65% in test [4]; 1.25% in test [5]; -68.2% in test [6].

For the compound `O=C1CN(N2CCOCC2)CC(=O)N2CCCCN12`, the growth inhibition in test [1] is 20.9%; in test [2], 1.25%; in test [3], 13.9%; in test [4] it was 19.9%; in test [5], 10.4%; in test [6], 6.25%.

`CC(C)(C)NCC1CCCC1`: the growth inhibition in test [1] was 0.55%; in test [2], -1.5%; in test [3] it was 2.4%; in test [4], -22.9%; in test [5], -11.4%; in test [6], -3.8%.

In the case of `O=S(=O)(OC12CCCCC1CN1CCCCC1C2)c1ccc(Br)cc1` (stereo unspecified), the growth inhibition in test [1] was 14.6%; in test [2] it was 9.5%; in test [3], -4.1%; in test [4], -3.1%; in test [5], 3.7%; in test [6], 12.8%.

For the compound `CCOC(O)(NC(=O)C(C(F)(F)F)C(F)(F)F)C(F)(F)F` (stereo unspecified), the growth inhibition in test [1] is 6.05%; in test [2] it was -18.1%; in test [3] it was -33.4%; in test [4] it was -9.45%; in test [5], -12.4%; in test [6], -26.9%.

Consider `COc1cc(OC)c2c3c(OC)cc(OC)c4c(=O)c(O)c(C[C@@H](C)O)c(c5c(C[C@@H](C)O)c(O)c(=O)c1c25)c43`, for which the growth inhibition is 66.8% in test [1]; 46.4% in test [2]; 37% in test [3]; -4.45% in test [4]; 34.4% in test [5]; 54.9% in test [6].

In the case of `CN(Cc1cccc(Cl)c1)C(=O)NC(C)(C)C`, the growth inhibition in test [1] was 2.85%; in test [2], -6.85%; in test [3], 15.8%; in test [4] it was 4.2%; in test [5], 14.6%; in test [6], 0.05%.

Consider `Cc1ccc2c(c1)CN(C)c1ccc(C)cc1CN2C`, for which the growth inhibition in test [1] is 17.4%; in test [2] it was -11.8%; in test [3], 22.9%; in test [4], 21.8%; in test [5], 9.65%; in test [6] it was 31.1%.
